Experimental data from PubChem BioAssay (Tox21).
Several values for one entry are separate records, joined by “and”; a condition that tells them apart may be missing. Identical values can stand only once. Inconclusive results are not listed. Where a call stands in place of a potency, no number is given. A structure can be active in one record and inactive in another. Activity calls are given as the source filed them. Unless noted, the call rests on the fitted dose curve; in most records, active means well fitted curve in the direction sought with a large enough effect in the repeat runs; inconclusive means weak or mixed curves; inactive means no such curve, though single readings can be large; an effect the other way counts as inactive or inconclusive.

Columns and labels:
[1] = qHTS assay to test for compound auto fluorescence at 535 nm (green) in HEK293 cells (AID 720680)
[2] = qHTS assay to test for compound auto fluorescence at 460 nm (blue) in HEK293 cell free culture (AID 720681)
Procedure, shortened: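 Compounds were added to cell-free DMEM with 10% FBS and fluorescence read directly. The blue channel used 405 nm excitation and 460 nm emission, with triamterene as the reference fluorophore.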

[3] = qHTS assay to test for compound auto fluorescence at 535 nm (green) in HEK293 cell free culture (AID 720682)
Procedure, shortened: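 Using fluorescein as calibrant, autofluorescence was quantified at 485/535 nm in cell-free DMEM containing 10% FBS after pintool addition of compound or vehicle.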

[4] = qHTS assay to test for compound auto fluorescence at 590 nm (red) in HEK293 cell free culture (AID 720683)
Procedure, shortened: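 Cell-free wells of DMEM with 10% FBS received compound, and intrinsic fluorescence was read at excitation/emission 540/590 nm. Values expressed as equivalence to Rose Bengal sodium.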

[5] = qHTS assay to test for compound auto fluorescence at 590 nm (red) in HepG2 cell free culture (AID 720684)
Procedure, shortened: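 Auto fluorescence equivalency versus Rose Bengal sodium, red channel Ex/Em 540/590 nm; compounds in cell-free MEM/10% FBS; DMSO vehicle control.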

[6] = qHTS assay to test for compound auto fluorescence at 460 nm (blue) in HepG2 cell free culture (AID 720685)
Procedure, shortened: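 Cell-free plates of MEM plus 10% FBS received 23 nL compound or DMSO vehicle; blue-channel (405/460 nm) intensity scored against triamterene as reference fluorophore.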

[7] = qHTS assay to test for compound auto fluorescence at 535 nm (green) in HepG2 cell free culture (AID 720686)
[8] = qHTS assay to test for compound auto fluorescence at 460 nm (blue) in HepG2 cells (AID 720687)
Procedure, shortened: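 HepG2 cells in MEM with 10% FBS, attached overnight at 37 C, were exposed to compound or DMSO for 1 hr at 37 C, 5% CO2. Blue fluorescence was read at 405/460 nm, with triamterene as reference fluorophore.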

[9] = qHTS assay to identify small molecule antagonists of the glucocorticoid receptor (GR) signaling pathway - cell viability counter screen (AID 720693); further: nearly all actives have a fitted effect of over 55% in size; further: potency means the concentration at half of the fitted maximal effect
[10] = qHTS assay for identifying genotoxic compounds that show differential cytotoxicity against isogenic chicken DT40 cell lines with known DNA damage response pathways - wild type cell line (AID 743012); further: nearly all actives have a fitted effect of over 60% in size; further: potency means the concentration at half of the fitted maximal effect
Procedure, shortened: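 Viability by ATP luminescence (CellTiter-Glo, 30 min RT) after 40 h compound treatment at 37 C/5% CO2, using 300 parental DNA repair-proficient DT40 cells per well.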

[11] = qHTS assay for identifying genotoxic compounds that show differential cytotoxicity against isogenic chicken DT40 cell lines with known DNA damage response pathways - Rev3 mutant cell line (AID 743014); further: nearly all actives have a fitted effect of over 55% in size; further: potency means the concentration at half of the fitted maximal effect
[12] = qHTS assay for identifying genotoxic compounds that show differential cytotoxicity against isogenic chicken DT40 cell lines with known DNA damage response pathways - Rad54/Ku70 mutant cell line (AID 743015); further: nearly all actives have a fitted effect of over 60% in size; further: potency means the concentration at half of the fitted maximal effect
[13] = qHTS assay to identify small molecule antagonists of the androgen receptor (AR) signaling pathway - cell viability counter screen (AID 743033; further: nearly all actives have a fitted effect of over 45% in size; further: potency means the concentration at half of the fitted maximal effect)
[14] = target: Androgen receptor (Homo sapiens) (UniProt P10275); test: qHTS assay to identify small molecule antagonists of the androgen receptor (AR) signaling pathway (AID 743035; active means well fitted inhibition curve with a large enough effect in the signal ratio in the repeat runs, not every such curve was filed as active; the % refers to the signal ratio; further: potency means the concentration at half of the fitted maximal effect)
Chain of Androgen receptor (Homo sapiens) (P10275 whole entry, looked up): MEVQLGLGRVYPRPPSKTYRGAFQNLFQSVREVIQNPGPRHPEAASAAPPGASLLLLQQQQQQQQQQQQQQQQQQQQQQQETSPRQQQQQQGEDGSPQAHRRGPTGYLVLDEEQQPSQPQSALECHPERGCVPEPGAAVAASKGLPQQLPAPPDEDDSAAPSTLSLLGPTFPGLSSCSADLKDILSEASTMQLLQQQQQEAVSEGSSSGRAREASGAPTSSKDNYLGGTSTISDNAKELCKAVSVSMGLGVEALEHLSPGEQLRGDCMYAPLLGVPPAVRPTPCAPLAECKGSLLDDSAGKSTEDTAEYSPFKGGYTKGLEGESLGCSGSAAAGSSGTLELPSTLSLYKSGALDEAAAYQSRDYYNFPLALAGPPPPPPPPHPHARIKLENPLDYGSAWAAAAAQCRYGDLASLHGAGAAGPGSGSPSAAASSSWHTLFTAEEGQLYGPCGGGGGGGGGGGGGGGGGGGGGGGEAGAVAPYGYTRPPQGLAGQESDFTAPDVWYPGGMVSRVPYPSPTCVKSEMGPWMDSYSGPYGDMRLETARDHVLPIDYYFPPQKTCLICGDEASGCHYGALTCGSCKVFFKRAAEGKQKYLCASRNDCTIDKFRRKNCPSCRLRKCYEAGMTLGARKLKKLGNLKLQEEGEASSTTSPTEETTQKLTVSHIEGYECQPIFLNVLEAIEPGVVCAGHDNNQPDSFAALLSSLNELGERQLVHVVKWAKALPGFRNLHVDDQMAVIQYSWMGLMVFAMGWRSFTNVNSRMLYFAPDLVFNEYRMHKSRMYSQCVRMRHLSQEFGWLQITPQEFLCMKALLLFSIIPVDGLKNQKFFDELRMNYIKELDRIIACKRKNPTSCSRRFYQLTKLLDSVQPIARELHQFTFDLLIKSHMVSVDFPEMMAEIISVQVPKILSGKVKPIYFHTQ
Procedure, shortened: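 Antagonist mode: AR-bla HEK293 cells co-treated with test compounds and agonist R1881 for 16 h at 37C, 5% CO2. Beta-lactamase activity read as FRET fluorescence after 2 h room-temperature substrate loading.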

[15] = target: Androgen receptor (Homo sapiens) (UniProt P10275); test: qHTS assay to identify small molecule agonists of the androgen receptor (AR) signaling pathway using the MDA cell line (AID 743040; further: nearly all actives have a fitted effect of over 20% in size)
Procedure, shortened: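 Testing was done with the MDA-kb2 AR-luc line, a human breast carcinoma stably transfected with MMTV-luciferase containing AR and GR response elements. Cells were exposed 16 h at 37C before ONE-Glo luminescence detection.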

[16] = qHTS assay to identify small molecule antagonists of the androgen receptor (AR) signaling pathway using the MDA cell line - cell viability counter screen (AID 743041; further: nearly all actives have a fitted effect of over 45% in size)
Procedure, shortened: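 Compound exposure lasted 16 h at 37C in MDA-kb2 AR-luc cells stimulated with R1881. Protease-based CellTiter-Fluor reagent was applied for the final 30 min and fluorescence measured.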

[17] = target: Androgen receptor (Homo sapiens) (UniProt P10275); test: qHTS assay to identify small molecule antagonists of the androgen receptor (AR) signaling pathway using the MDA cell line (AID 743042; further: nearly all actives have a fitted effect of over 55% in size; further: potency means the concentration at half of the fitted maximal effect)
Procedure, shortened: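 MDA-kb2 breast carcinoma cells carrying MMTV-luciferase (AR/GR responsive) were co-treated with compounds and the agonist R1881 for 16 h at 37C. Inhibition read as ONE-Glo luminescence; CellTiter-Fluor fluorescence measured in parallel for cytotoxicity.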

[18] = target: Glucocorticoid receptor (Homo sapiens) (UniProt P04150); test: qHTS assay to identify small molecule agonists of the glucocorticoid receptor (GR) signaling pathway (AID 720691; active means well fitted activation curve with a large enough effect in the signal ratio in the repeat runs, not every such curve was filed as active; the % refers to the signal ratio; further: potency means the concentration at half of the fitted maximal effect)
Chain of Glucocorticoid receptor (Homo sapiens) (P04150 whole entry, looked up): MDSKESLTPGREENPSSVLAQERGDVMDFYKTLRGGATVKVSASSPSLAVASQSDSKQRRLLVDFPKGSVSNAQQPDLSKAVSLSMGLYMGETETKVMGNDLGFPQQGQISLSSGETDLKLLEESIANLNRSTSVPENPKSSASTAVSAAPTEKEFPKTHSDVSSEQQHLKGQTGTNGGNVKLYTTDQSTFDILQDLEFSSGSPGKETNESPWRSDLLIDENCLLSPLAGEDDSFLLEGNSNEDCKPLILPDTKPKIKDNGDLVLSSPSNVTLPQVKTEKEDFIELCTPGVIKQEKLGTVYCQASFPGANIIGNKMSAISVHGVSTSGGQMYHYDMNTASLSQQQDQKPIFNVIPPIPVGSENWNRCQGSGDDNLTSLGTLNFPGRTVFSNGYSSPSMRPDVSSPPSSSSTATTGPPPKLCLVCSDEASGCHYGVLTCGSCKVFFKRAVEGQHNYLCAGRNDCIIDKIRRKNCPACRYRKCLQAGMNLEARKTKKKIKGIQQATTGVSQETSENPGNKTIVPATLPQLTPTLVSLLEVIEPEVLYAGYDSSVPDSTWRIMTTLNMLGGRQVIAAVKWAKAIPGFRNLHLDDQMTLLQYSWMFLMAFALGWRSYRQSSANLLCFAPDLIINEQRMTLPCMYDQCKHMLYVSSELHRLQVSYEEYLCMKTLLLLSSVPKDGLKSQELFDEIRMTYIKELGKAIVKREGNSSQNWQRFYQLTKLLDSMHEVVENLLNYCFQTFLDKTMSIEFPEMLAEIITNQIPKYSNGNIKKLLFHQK
Procedure, shortened: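 Agonist-mode qHTS in HeLa cells stably expressing a glucocorticoid-response-element beta-lactamase reporter. Fluorescence intensity read with FRET substrate (2 h, room temperature) after 18 h compound treatment at 37 C.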

[19] = target: Glucocorticoid receptor (Homo sapiens) (UniProt P04150); test: qHTS assay to identify small molecule antagonists of the glucocorticoid receptor (GR) signaling pathway (AID 720692; active means well fitted inhibition curve with a large enough effect in the signal ratio in the repeat runs, not every such curve was filed as active; the % refers to the signal ratio)
Procedure, shortened: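 Inhibition of dexamethasone-driven (5 nM final) beta-lactamase expression was measured in GRE-reporter HeLa cells over 18 h at 37C. Fluorescence was read after 2 h with the B/G FRET substrate at room temperature.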

[20] = target: Androgen receptor (Homo sapiens) (UniProt P10275); test: qHTS assay to identify small molecule agonists of the androgen receptor (AR) signaling pathway (AID 743036; active means well fitted activation curve with a large enough effect in the signal ratio in the repeat runs, with a control signal flat, not every such curve was filed as active; the % refers to the signal ratio)
Procedure, shortened: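 In this Tox21 qHTS, 2,000 HEK293 AR-bla cells per well were incubated with compounds for 16 h at 37C and 5% CO2. Fluorescence intensity was recorded 2 h after adding LiveBLAzer B/G FRET substrate at room temperature.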

| SMILES | Potency [1] | Potency [2] | Potency [3] | outcome [4] | outcome [5] | Potency [6] | Potency [7] | Potency [8] | Potency [9] | Potency [10] | Potency [11] | Potency [12] | Potency [13] | Potency [14] | outcome [15] | Potency [16] | Potency [17] | Potency [18] | Potency [19] | Potency [20] |
| --- | --- | --- | --- | --- | --- | --- | --- | --- | --- | --- | --- | --- | --- | --- | --- | --- | --- | --- | --- | --- |
| CCOc1ccc2c(c1)C(C)=CC(C)(C)N2 | inactive | inactive | inactive | inactive | inactive | inactive | inactive | inactive | inactive | 13.3 µM (active) and 13.7 µM (active) | 26.6 µM (active) and 27.2 µM (active) and 17.2 µM (active) | 21.1 µM (active) and 54.2 µM (active) and 15.4 µM (active) | inactive | inactive | inactive | inactive | inactive |  |  |  |
| C=C(C)C1CC=C(C)C(OC(C)=O)C1 (centres undefined) | inactive | inactive | inactive | inactive | inactive | inactive | inactive | inactive | inactive | inactive | inactive | inactive | inactive |  |  | inactive |  | inactive | inactive |  |
| NC(=Nc1ccccc1)Nc1ccccc1 | inactive | inactive | inactive | inactive | inactive | inactive | inactive | inactive | inactive |  | inactive and 42 µM (active) | inactive and 61.1 µM (active) | inactive |  |  | inactive |  | inactive |  |  |
| CCCCCCCCCCCCc1ccccc1O | inactive | inactive | inactive | inactive | inactive | inactive | inactive | inactive | 21.6 µM (active) and 21.9 µM (active) | 12 µM (active) and 30.6 µM (active) | 7.59 µM (active) and 24.3 µM (active) | 12 µM (active) and 27.3 µM (active) | 24.2 µM (active) and 38.9 µM (active) | 21.6 µM (active) | inactive | inactive | 54.5 µM (active) |  |  |  |
| CC(=O)N[C@@H](CS)C(=O)O | inactive | inactive | inactive | inactive | inactive | inactive | inactive | inactive | inactive | inactive | inactive | inactive | inactive |  |  | inactive |  | inactive | inactive |  |
| c1ccc2c(c1)-c1cccc3c1c-2cc1ccccc13 | inactive | inactive | inactive | inactive | inactive | inactive | inactive | inactive | inactive | inactive | inactive | inactive | inactive |  |  | inactive |  | 21.4 µM [fluorescent] (active) and 49 µM [fluorescent] (active) |  |  |
| O=C(O[C@@H]1Cc2c(O)cc(O)cc2O[C@@H]1c1cc(O)c(O)c(O)c1)c1cc(O)c(O)c(O)c1 | inactive | inactive | inactive | inactive | inactive | inactive | inactive | inactive | inactive |  | 54.6 µM (active) |  | inactive |  |  | inactive |  | inactive | inactive |  |
| CCCC(=O)c1ccccc1 | inactive | inactive | inactive | inactive | inactive | inactive | inactive | inactive | inactive |  |  | inactive | inactive | inactive | inactive | inactive | inactive | inactive | inactive |  |
| CC(=O)O[C@]1(C(C)=O)CC[C@H]2[C@@H]3C[C@H](C)C4=CC(=O)CC[C@]4(C)[C@H]3CC[C@@]21C | inactive | inactive | inactive | inactive | inactive | inactive | inactive | inactive | inactive | 5.31 µM (active) | 3.76 µM (active) and 4.85 µM (active) | 8.41 µM (active) and 21.7 µM (active) |  |  |  | inactive |  | 37.9 nM (active) and 21.9 nM (active) |  |  |
| OCC(CO)N[C@H]1C[C@](O)(CO)[C@@H](O)[C@H](O)[C@H]1O | inactive | inactive | inactive | inactive | inactive | inactive | inactive | inactive | inactive | inactive | inactive | inactive | inactive | inactive | inactive | inactive | inactive | inactive |  | inactive |
| C/C=C/c1ccc(OCC)c(O)c1 | inactive | inactive | inactive | inactive | inactive | inactive | inactive | inactive | inactive | inactive | inactive | inactive | inactive |  |  | inactive |  | inactive |  |  |
